# ELG1 genotox: qHTS screen for small molecules that induce genotoxicity in human embryonic kidney (HEK293T) cells expressing luciferase-tagged ELG1; HEK293T ELG1-luciferase reporter, luminescence, 16 h; Potency, µM (top dose mostly 46 µM), for the others: at the top dose activity change, positive = activation, usual class: activators; 330,000 tested, 1.3% active; AID 504466, 2011; note: % of control where 0% means no effect; nearly all actives have a fitted effect of over 60% in size
#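 HEK293T cells expressing luciferase-tagged ELG1 were exposed to compound or DMSO vehicle for 16 hr at 37 °C and 5% CO2. Luciferase activity was then measured with ONE-Glo after 30 min at room temperature.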
# SW480 rerep: A quantitative high throughput screen for small molecules that induce DNA re-replication in SW480 colon adenocarcinoma cells; SW480 DNA re-replication, Hoechst DNA content imaging, 48 h; Potency, µM (titrated, usually from 46.1 µM), without a hit: top-dose re-replication activation, usual class: activators; 340,000 tested, 1.8% active; note: % of control where 0% means no effect; nearly all actives have a fitted effect of over 55% in size
#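 Quantitative HTS format with DMSO vehicle controls; 48 hr drug incubation at 37 C, then 40 min Hoechst staining and scanning imager measurement at 405 nm excitation.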
# AT treatment: qHTS Assay for Identifying a Potential Treatment of Ataxia-Telangiectasia. 320,000 tested, 0.19% active. Potency, µM (titrated, usually from 57.5 µM), inactives show top-dose activation, actives largely listed as activators. F2112 A-T fibroblasts, KAP-1 phosphorylation AlphaLISA; neocarzinostatin DNA damage 30 min before lysis; note: % of control where 0% means no effect; nearly all actives have a fitted effect of over 45% in size
#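 ATM-like activity read as KAP-1 phosphorylation via AlphaLISA donor/acceptor antibody pairs after lysis and 6 hr at 25C. Cells were ATM-null patient fibroblasts (F2112, hTERT), dosed 60 min, then exposed to the DSB inducer NCS for 30 min.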
# MCF10A rereplic: A quantitative high throughput screen for small molecules that induce DNA re-replication in MCF 10a normal breast cells. 350,000 tested, 2.9% active. Potency, µM (highest dose often 46.1 µM), for the others: at the top dose activity, positive = re-replication, most hits filed as activators. MCF 10A DNA re-replication, Hoechst nuclear intensity, 48 h. AID 624296, 2012; note: % of control where 0% means no effect; nearly all actives have a fitted effect of over 50% in size
# p53 reactivation: qHTS assay for re-activators of p53 using a Luc reporter; H1299 p53-A138V BP100-luciferase reporter, luminescence, 24 h; Potency, µM (doses to about 92.2 µM), for the others: at the top dose activity change, positive = activation, usual class: activators; 320,000 tested, 0.063% active; AID 504706, 2011; note: % of control where 0% means no effect; nearly all actives have a fitted effect of over 45% in size
#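 p53-null H1299 cells stably carrying temperature-sensitive p53-A138V and a BP100-luciferase reporter were pinned with compounds (4-point, 1:5 series) and held 24 hrs at 37 deg C. Luminescence was read 10 min after detection reagent.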
# ELG1 DNA repair: qHTS screen for small molecules that inhibit ELG1-dependent DNA repair in human embryonic kidney (HEK293T) cells expressing luciferase-tagged ELG1; Potency, µM (doses to about 46.1 µM), for inactives: at the highest dose activity change, negative = inhibition, most hits filed as inhibitors; AID 504467, 2011; HEK293T ELG1-luciferase reporter, luminescence, 16 h; DNA damage induced by 5-fluorouridine; 330,000 tested, 2.3% active; note: % is set by controls: 0 for no effect and ±100 for the full control effect; nearly all actives have a fitted effect of over 55% in size
#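 Overnight (16 hr) co-exposure of 2,000 cells/well to 5-fluorouridine and compound at 37 °C preceded detection. Luciferase was quantified via ONE-Glo luminescence; loss of signal denotes inhibition.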
# * = called active by the depositor; ? = inconclusive; . = not tested or not shown; [ ] = remark or other dose. Hits are enriched below; roughly 7.1% of the tested compounds scored in any of these assays. Calls come from the whole dose curve; as a rule, active = well fitted curve in the direction sought with a large enough effect; inconclusive = small, poorly fitted or top-dose-only effect, or another doubt; inactive = no such curve, though single readings can be large; an effect the other way counts as inactive or inconclusive. Potency is the fitted concentration of half-maximal effect.
SMILES,ELG1 genotox,SW480 rerep,AT treatment,MCF10A rereplic,p53 reactivation,ELG1 DNA repair
O=C(NCC(=O)N1CC=C(c2ccccc2)CC1)c1ccco1,-1%,0%,0%,2%,20%,?
O=C(N/N=C/c1ccc2cccnc2c1)c1ccco1,2.1µM*,7%,1%,13%,15%,?
O=C(NCC1CC1(Cl)Cl)Nc1ccc(Cl)c(Cl)c1 (configuration not stated),-4%,?,4%,18µM*,?,?
COc1ccc(-c2cc(=O)n(-c3ccc([N+](=O)[O-])cc3)[nH]2)cc1,1%,0%,-8%,16µM*,26%,?
N#Cc1ccc(NCC(=O)Nc2ccc3c(c2)OCCO3)cc1,0%,-5%,2%,-43%,-5%,7%
CC(C)(C)C1CCC(OCC(O)CN2CCN(c3ccccc3)CC2)CC1 (configuration not stated),-3%,2%,3%,21µM*,9%,22%
Cc1ccc(CNc2ncnc3c2cnn3-c2ccccc2)cc1,7%,-20%,11%,25%,4%,24%
COc1cccc(OC)c1C(=O)OCC(=O)Nc1ccc(OC(F)(F)F)cc1,-5%,3%,3%,1%,-4%,21µM*
O=C1CCC(C(=O)Nc2ccc([N+](=O)[O-])cc2)N1 (configuration not stated),1%,-6%,10%,2%,2%,7%
CC1CN(S(=O)(=O)c2cc(C(=O)N3CCCCC3C)ccc2Cl)CC(C)O1 (configuration not stated),0%,?,9%,?,-1%,?
CCN(CC)c1ccc(NC(=O)c2cccc(F)c2)c(C)c1,0%,18µM*,-5%,?,-3%,4%
Cc1cccc(/C=N/Nc2ccc3ccccc3n2)c1,0.23µM*,-2%,11%,21µM*,-10%,?
CCc1noc(C)c1C(=O)N(CC)c1nc2c(C)cccc2s1,-5%,?,10%,22%,-2%,15%
CCCOc1ccc(C(=O)N(Cc2cccs2)C2CCS(=O)(=O)C2)cc1 (configuration not stated),-4%,?,6%,2%,-7%,?
Cc1ccc2nc(NNC(=O)c3ccc(S(=O)(=O)N4CCc5ccccc5C4)cc3)sc2c1,3%,?,-14%,9.2µM*,?,?
Nc1nc(=S)ss1,.,?,.,21µM*,.,.
CCOC(=O)c1cc2c(s1)-c1ccccc1CC2,15%,-2%,22%,?,17%,?
Cc1ccc(C(=O)/C=C/c2ccc(-c3ccc(C)cc3)o2)cc1,9%,69%,0%,21µM*,2%,24%
COc1ccc(O)c(/C=N/NC(=O)CCC(=O)Nc2ccc(C)cc2)c1,4%,?,-4%,7%,7%,?
COc1ccc(-c2nc(N3CCCC3)[nH]c(=O)c2C#N)cc1,7%,-9%,12%,?,-5%,-4%
NC(=O)C1CCN(C(=O)c2cc3ccccc3cc2O)CC1,3%,-13%,10%,-3%,0%,15%
O=[N+]([O-])c1ccccc1/C=C/C=N/n1c(-c2ccccc2F)n[nH]c1=S,6%,-7%,25µM*,1%,7%,0%
COc1ccc(Nc2cc(C(=O)N3CCc4ccccc4C3)c3ccccc3n2)c(OC)c1,-19%,?,-6%,?,-3%,21µM*
CCCN1C2CCCC1CC(NC(=O)C1CCCCC1)C2 (configuration not stated),-1%,3%,.,-2%,4%,-2%
Cc1ccc(S(=O)(=O)Nc2ccccc2N2CCCCC2)cc1,1%,?,26%,16µM*,9%,?
SMILES,ELG1 genotox,SW480 rerep,AT treatment,MCF10A rereplic,p53 reactivation,ELG1 DNA repair
COc1ccc(NC(=O)CSc2nc3ccccc3nc2N2CCCCC2)cc1,-1%,6%,4%,?,4%,?
COc1ccc(-c2n[nH]c(=S)n2/N=C/C=C/c2ccccc2OC)cc1,-1%,?,4%,4.6µM*,-11%,-16%
COCCn1c(C)cc(C2=NNC(=NC3CC3)SC2)c1C,-19%,-6%,-1%,?,-9%,5.2µM*
Cc1ccc(S(=O)(=O)N2CCCN(C)c3nc4ccccc4nc32)cc1,-4%,?,3%,23µM*,1%,?
COCCCNC(=O)Cc1c(C)c2c(cc(C)c3c(C(C)(C)C)coc32)oc1=O,-4%,2.3µM*,-14%,?,21%,0%
COc1ccc(NS(=O)(=O)c2ccc(N/N=C(\C)c3ccncc3)c([N+](=O)[O-])c2)cc1,1%,?,8%,?,22%,18µM*
CCCc1nnc(NC(=O)c2nc(S(=O)(=O)Cc3ccc(C)cc3)ncc2Cl)s1,?,8.2µM*,11%,3.7µM*,-23%,0%
Cc1cc(C)c(C)c(S(=O)(=O)N2CCC(C(=O)OCC(=O)NC3CCS(=O)(=O)C3)CC2)c1C (configuration not stated),3%,0%,5%,1%,-7%,14%
CC(C)(C)c1ccc(OCC(=O)Nc2ccc(-c3nc4cccnc4o3)cc2)cc1,.,14%,.,16µM*,.,.
CN(C)c1ccc(NC(=O)c2ccc([N+](=O)[O-])cc2Cl)cc1,?,-2%,-2%,-9%,?,?
CCOC(=O)c1cnc(-n2nc(C)cc2C)nc1NCCO,-3%,-3%,2%,-1%,-4%,-5%
O=C(CSc1nc(C(F)(F)F)cc(=O)[nH]1)NCc1ccc2c(c1)OCO2,-1%,-6%,6%,1%,12%,2%
COc1ccccc1-c1nnc(SCC(=O)Nc2ccc(S(N)(=O)=O)cc2)n1N,-3%,-9%,20%,-2%,10%,-3%
Cc1ccc(-c2csc3ncnc(N4CCc5ccccc5C4)c23)cc1,-11%,7%,-4%,18µM*,?,?
Cc1ccc(N(CC(=O)Nc2cc(C)cc(C)c2)S(=O)(=O)c2c(C)noc2C)cc1,-9%,?,0%,?,0%,-23%
CC1CCN(C(=O)C(C)NCc2ccc(F)cc2)CC1 (configuration not stated),2%,2%,1%,7%,.,-3%
Cc1cc(Nc2cccc(Cl)c2)nc(-c2ccccc2O)n1,-5%,29µM*,23%,?,8%,-11%
O=C(Nc1ccc(O)c2c(=O)cc(-c3ccccc3Cl)oc12)c1ccccc1Cl,-4%,33%,-4%,4%,-8%,?
O=C(CSc1nc(-c2ccccc2)cc(C(F)(F)F)n1)c1cccc([N+](=O)[O-])c1,-1%,-79%,-2%,?,-11%,18µM*
